# Legend:
# Experiment in all cases: DAPPL (digital affinity profiling via proximity ligation, sequencing); 10 mM Tris-HCl pH 7.5, 50 mM NaCl, 1 mM DTT, 4% glycerol, room temperature, 30 min; GST-TFs on glutathione beads, 16-mer random dsDNA library, 0.1% formaldehyde crosslink after washing; high values mean tight binding
# Conditions in all cases: protein: recombinant; tags: N-terminal GST; dsDNA, one strand shown
# FLI1 = biological target: T1, FLI1 (Homo sapiens, UniProt Q01543 1-452)
# T1 sequence: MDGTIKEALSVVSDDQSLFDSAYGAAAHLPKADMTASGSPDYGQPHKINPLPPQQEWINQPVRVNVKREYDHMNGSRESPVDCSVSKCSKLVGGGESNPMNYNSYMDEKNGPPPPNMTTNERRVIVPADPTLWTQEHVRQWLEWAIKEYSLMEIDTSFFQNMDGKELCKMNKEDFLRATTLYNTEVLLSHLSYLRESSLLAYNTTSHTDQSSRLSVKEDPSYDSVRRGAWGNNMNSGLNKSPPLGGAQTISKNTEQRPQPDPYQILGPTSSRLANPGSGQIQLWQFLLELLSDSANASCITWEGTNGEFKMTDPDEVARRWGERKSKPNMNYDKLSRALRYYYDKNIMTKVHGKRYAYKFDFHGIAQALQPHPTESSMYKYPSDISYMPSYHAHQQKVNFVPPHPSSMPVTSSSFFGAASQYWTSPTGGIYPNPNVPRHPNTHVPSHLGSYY
# In short: (§1)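 Pools were built from human transcription factors expressed in yeast as GST fusions, captured on glutathione beads and DNA-barcoded, along with a tag-only sample. Incubation with 200 nmole of a 16-mer random double-stranded DNA library lasted 30 min at room temperature in Tris/NaCl/DTT/glycerol buffer, and was followed by washing, 0.1% formaldehyde crosslinking, proximity ligation, PCR amplification and Illumina NextSeq500 sequencing. Binding signal is the quotient of each hexamer's read frequency for a factor and its frequency for the tag-only sample.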
# ELK1 = biological target: T2, ELK1 (Homo sapiens, UniProt P19419 1-428)
# T2 sequence: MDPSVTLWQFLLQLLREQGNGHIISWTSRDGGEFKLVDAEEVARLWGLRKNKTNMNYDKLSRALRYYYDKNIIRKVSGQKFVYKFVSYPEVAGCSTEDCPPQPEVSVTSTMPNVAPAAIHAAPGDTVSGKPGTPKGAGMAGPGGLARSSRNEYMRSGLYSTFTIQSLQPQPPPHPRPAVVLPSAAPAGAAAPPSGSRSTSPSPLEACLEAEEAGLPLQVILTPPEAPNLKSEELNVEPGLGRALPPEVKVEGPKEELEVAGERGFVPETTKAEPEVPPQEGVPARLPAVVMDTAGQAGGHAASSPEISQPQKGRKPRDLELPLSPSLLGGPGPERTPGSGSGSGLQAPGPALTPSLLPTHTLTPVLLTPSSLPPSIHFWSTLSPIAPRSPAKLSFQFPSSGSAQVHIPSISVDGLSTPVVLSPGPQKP
# In short: as §1
# GABPA = biological target: T3, GABPA (Homo sapiens, UniProt Q06546 1-454)
# T3 sequence: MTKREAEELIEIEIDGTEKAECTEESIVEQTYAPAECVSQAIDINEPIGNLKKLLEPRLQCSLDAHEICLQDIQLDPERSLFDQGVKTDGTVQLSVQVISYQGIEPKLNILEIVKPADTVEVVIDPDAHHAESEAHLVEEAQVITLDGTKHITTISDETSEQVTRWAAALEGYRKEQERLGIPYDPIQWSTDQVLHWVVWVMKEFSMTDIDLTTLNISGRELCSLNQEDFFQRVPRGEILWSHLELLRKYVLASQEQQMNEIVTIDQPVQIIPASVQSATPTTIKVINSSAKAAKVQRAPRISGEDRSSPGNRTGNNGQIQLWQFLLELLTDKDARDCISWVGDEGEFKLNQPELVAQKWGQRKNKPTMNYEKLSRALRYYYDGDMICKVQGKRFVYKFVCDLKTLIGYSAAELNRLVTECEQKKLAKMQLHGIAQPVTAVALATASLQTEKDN
# In short: as §1
# ERG = biological target: T4, ERG (Homo sapiens, UniProt P11308 1-479)
# T4 sequence: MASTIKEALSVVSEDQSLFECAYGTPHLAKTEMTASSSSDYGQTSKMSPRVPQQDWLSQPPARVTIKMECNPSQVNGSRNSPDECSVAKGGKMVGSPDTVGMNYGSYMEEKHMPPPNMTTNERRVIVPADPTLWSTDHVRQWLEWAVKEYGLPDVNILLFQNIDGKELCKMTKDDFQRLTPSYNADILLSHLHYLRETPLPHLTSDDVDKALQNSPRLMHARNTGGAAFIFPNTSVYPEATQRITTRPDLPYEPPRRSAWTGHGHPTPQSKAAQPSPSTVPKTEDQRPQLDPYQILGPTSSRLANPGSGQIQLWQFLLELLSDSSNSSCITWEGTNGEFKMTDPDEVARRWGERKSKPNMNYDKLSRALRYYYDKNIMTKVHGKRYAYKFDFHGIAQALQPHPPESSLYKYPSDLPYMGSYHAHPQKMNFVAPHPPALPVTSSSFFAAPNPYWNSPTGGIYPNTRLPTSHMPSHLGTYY
# In short: as §1
# ELF1 = ELF1 (Homo sapiens, UniProt P32519 1-619)
# Sequence of ELF1 (P32519 whole entry): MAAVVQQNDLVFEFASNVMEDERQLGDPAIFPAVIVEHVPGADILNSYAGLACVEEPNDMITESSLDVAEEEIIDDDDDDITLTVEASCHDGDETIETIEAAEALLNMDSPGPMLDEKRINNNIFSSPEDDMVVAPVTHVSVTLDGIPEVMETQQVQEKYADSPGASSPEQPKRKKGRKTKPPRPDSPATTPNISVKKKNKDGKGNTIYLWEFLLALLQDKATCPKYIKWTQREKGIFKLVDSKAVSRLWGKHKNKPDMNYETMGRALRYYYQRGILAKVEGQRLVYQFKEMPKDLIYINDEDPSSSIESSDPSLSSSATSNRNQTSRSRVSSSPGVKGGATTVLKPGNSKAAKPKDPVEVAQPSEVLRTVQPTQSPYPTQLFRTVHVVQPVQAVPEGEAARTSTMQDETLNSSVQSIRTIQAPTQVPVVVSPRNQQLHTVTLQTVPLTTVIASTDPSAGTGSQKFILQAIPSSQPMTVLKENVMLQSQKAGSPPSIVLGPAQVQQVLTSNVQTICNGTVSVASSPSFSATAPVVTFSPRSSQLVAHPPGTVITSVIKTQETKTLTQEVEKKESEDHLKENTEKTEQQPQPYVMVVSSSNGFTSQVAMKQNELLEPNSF
# In short: as §1
# EHF = biological target: T5, EHF (Homo sapiens, UniProt Q9NZC4 1-300)
# T5 sequence: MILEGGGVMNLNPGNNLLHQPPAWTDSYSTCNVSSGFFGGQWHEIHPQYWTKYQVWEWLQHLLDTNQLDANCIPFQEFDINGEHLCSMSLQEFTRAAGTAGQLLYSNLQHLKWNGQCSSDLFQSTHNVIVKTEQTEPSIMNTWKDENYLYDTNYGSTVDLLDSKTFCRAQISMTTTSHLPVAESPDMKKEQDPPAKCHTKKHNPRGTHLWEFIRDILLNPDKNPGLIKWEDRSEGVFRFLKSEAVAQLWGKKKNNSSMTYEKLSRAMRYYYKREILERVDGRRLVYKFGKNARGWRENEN
# In short: as §1
# SPI1 = SPI1 (Homo sapiens, UniProt P17947 1-270)
# In short: as §1
# SPIB = SPIB (Homo sapiens, UniProt Q01892 1-262)
# Sequence of SPIB (Q01892 whole entry): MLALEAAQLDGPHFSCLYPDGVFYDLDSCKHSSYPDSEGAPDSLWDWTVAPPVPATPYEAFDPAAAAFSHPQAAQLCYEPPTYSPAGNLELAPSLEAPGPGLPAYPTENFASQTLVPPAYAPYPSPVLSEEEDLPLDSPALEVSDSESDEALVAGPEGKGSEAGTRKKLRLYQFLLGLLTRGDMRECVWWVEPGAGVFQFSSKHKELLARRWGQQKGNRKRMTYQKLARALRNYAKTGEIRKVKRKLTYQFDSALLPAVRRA
# In short: as §1
# ELK3 = biological target: T6, ELK3 (Homo sapiens, UniProt P41970 1-407)
# T6 sequence: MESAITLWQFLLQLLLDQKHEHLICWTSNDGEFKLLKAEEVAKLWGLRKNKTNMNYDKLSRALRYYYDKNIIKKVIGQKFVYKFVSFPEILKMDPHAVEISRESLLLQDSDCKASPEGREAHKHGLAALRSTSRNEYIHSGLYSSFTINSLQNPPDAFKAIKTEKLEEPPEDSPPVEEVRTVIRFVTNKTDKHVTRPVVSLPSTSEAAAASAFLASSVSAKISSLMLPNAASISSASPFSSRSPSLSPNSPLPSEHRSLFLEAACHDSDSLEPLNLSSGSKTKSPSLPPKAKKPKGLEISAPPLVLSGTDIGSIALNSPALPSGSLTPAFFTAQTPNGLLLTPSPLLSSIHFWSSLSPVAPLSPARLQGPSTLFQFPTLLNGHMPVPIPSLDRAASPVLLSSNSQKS
# In short: as §1
sequence,measurement,setting,value
TAATCC,binding signal,FLI1,"1.29 fold enrichment (6-mer frequency, TF over GST control)"
same,binding signal,ELK1,"1.26 fold enrichment (6-mer frequency, TF over GST control)"
same,binding signal,GABPA,"1.25 fold enrichment (6-mer frequency, TF over GST control)"
same,binding signal,ERG,"1.34 fold enrichment (6-mer frequency, TF over GST control)"
same,binding signal,ELF1,"1.15 fold enrichment (6-mer frequency, TF over GST control)"
same,binding signal,EHF,"1.25 fold enrichment (6-mer frequency, TF over GST control)"
same,binding signal,SPI1,"1.29 fold enrichment (6-mer frequency, TF over GST control)"
same,binding signal,SPIB,"1.28 fold enrichment (6-mer frequency, TF over GST control)"
same,binding signal,ELK3,"1.35 fold enrichment (6-mer frequency, TF over GST control)"

# Source: article PMC7862700, “An all-to-all approach to the identification of sequence-specific readers for epigenetic DNA modifications on cytosine”
